Inconclusive results are not listed. Calls of active or inactive are those of the source. Calls follow the shape of the dose curve; as a rule, active = well fitted inhibition curve with a large enough effect; inconclusive = small, poorly fitted or top-dose-only effect; inactive = flat fitted curve, though single readings scatter.
How the values were obtained:
7G8 = assay: qHTS profiling for inhibitors of Plasmodium falciparum proliferation (AID 504749); also: nearly all actives have a fitted effect of over 60% in size;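 as to activity, negative = inhibition: 0% = DMSO vehicle and full inhibition = artemisinin control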; details: P. falciparum in erythrocytes, SYBR Green DNA, 72 h; series mostly up to 28.7 µM
Summary of the method: (§1)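 In a 72 h erythrocytic culture (37 C, humidified, 5% CO2) at 2.5% hematocrit and 0.3% starting parasitemia, compounds were tested; SYBR Green I in detergent lysis buffer stained parasite DNA overnight.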

[1] = as above; details: P. falciparum in erythrocytes, SYBR Green DNA, 72 h; for activity, negative = inhibition: at 28.7 µM (top of the series)
Summary of the method: as §1

3D7 = assay: as above; details: P. falciparum in erythrocytes, SYBR Green DNA, 72 h; series mostly up to 28.7 µM
Summary of the method: as §1

AA1029 = assay: as above; details: P. falciparum in erythrocytes, SYBR Green DNA, 72 h; series mostly up to 28.7 µM
Summary of the method: as §1
Potency is read from the fitted curve at half-maximal effect.

CN(C)CCCN1c2ccccc2Sc2ccc(Cl)cc21
active: Potency (7G8) 10 µM

Cc1ccc(C(C)C)cc2c(C)ccc1-2
inactive: activity, negative = inhibition ([1]; parasite line A) -17.3% | activity, negative = inhibition ([1]; parasite line B) -20.9% | Potency (3D7) | Potency (AA1029)

NCCNCCNCCNCCN
inactive: activity, negative = inhibition ([1]; parasite line A) 12.5% | activity, negative = inhibition ([1]; parasite line B) -2.06% | Potency (3D7) | Potency (7G8) | Potency (AA1029)

Cc1c(Cl)cccc1Nc1ccccc1C(=O)O
inactive: activity, negative = inhibition ([1]; parasite line A) -2.73% | activity, negative = inhibition ([1]; parasite line B) 8.76% | Potency (3D7) | Potency (AA1029)

O=C(O)c1ccccc1-c1ccc(C(F)(F)F)cc1
inactive: activity, negative = inhibition ([1]; parasite line A) 11.3% | activity, negative = inhibition ([1]; parasite line B) 19.8% | Potency (3D7) | Potency (7G8) | Potency (AA1029)

OCC(O)CN1CCN(c2ccccc2)CC1 (stereo not drawn)
inactive: activity, negative = inhibition ([1]; parasite line A) 5.92% | activity, negative = inhibition ([1]; parasite line B) 10.4% | Potency (3D7) | Potency (7G8) | Potency (AA1029)

Oc1ccc(C(O)CNCCCCCCNCC(O)c2ccc(O)c(O)c2)cc1O (stereo not drawn)
active: Potency (7G8) 3.55 µM

CC(C)(C)C(=O)C(Oc1ccc(Cl)cc1)n1ccnc1 (stereo not drawn)
active: Potency (3D7) 10 µM | Potency (7G8) 7.94 µM

OCCN1CCN(CCCN2c3ccccc3Sc3ccc(Cl)cc32)CC1
active: Potency (7G8) 4.47 µM | Potency (AA1029) 3.55 µM

CSc1ccc2c(c1)N(CCC1CCCCN1C)c1ccccc1S2 (stereo not drawn)
active: Potency (7G8) 5.62 µM | Potency (AA1029) 10 µM

C[C@]12C[C@H](O)[C@H]3[C@@H](CCC4=CC(=O)CC[C@@]43C)[C@@H]1CC[C@@H]2C(=O)CO
inactive: Potency (3D7) | Potency (7G8)

CCCn1cnc2c1c(=O)n(CCCCC(C)=O)c(=O)n2C
active: Potency (7G8) 11.2 µM
inactive: activity, negative = inhibition ([1]; parasite line A) -5.61% | activity, negative = inhibition ([1]; parasite line B) -0.0808% | Potency (3D7) | Potency (AA1029)

CC1=C(CC(=O)O)c2cc(F)ccc2/C1=C\c1ccc(S(C)=O)cc1 (stereo not drawn)
inactive: activity, negative = inhibition ([1]; parasite line A) -3.64% | activity, negative = inhibition ([1]; parasite line B) -4.38% | Potency (3D7) | Potency (AA1029)

Cc1ccc2nc(N)[nH]c(=O)c2c1Sc1ccncc1
active: Potency ([1]; parasite line A) 7.94 µM | Potency ([1]; parasite line B) 11.2 µM | Potency (7G8) 5.62 µM | Potency (AA1029) 11.2 µM

O=C1NS(=O)(=O)c2ccccc21
inactive: activity, negative = inhibition ([1]; parasite line A) 2.53% | Potency (3D7) | Potency (7G8) | Potency (AA1029)

CCCCOC(=O)c1ccc(O)cc1
inactive: activity, negative = inhibition ([1]; parasite line A) 8.74% | activity, negative = inhibition ([1]; parasite line B) 8.94% | Potency (3D7) | Potency (AA1029)

C=Cc1c(C)c2cc3[nH]c(cc4nc(cc5nc(cc1[nH]2)C(C)=C5CCC(=O)O)C(CCC(=O)O)=C4C)c(C)c3C=C
inactive: activity, negative = inhibition ([1]; parasite line A) -6.02% | activity, negative = inhibition ([1]; parasite line B) 6.67% | Potency (3D7) | Potency (7G8) | Potency (AA1029)

CCCc1c(OCCCCc2nn[nH]n2)ccc(C(C)=O)c1O
inactive: activity, negative = inhibition ([1]; parasite line B) -24.5% | Potency (3D7) | Potency (AA1029)
active: Potency (7G8) 12.6 µM

O=C(O)[C@@H]1CSCN1
inactive: activity, negative = inhibition ([1]; parasite line A) 8.72% | activity, negative = inhibition ([1]; parasite line B) -0.798% | Potency (3D7) | Potency (7G8) | Potency (AA1029)

CCCCCCCCCCCCCCCC(=O)NCCO
inactive: activity, negative = inhibition ([1]; parasite line A) 5.7% | activity, negative = inhibition ([1]; parasite line B) 4.77% | Potency (3D7) | Potency (AA1029)

Cc1cc(N)c2ccccc2[n+]1CCCCCCCCCC[n+]1c(C)cc(N)c2ccccc21
active: Potency ([1]; parasite line B) 14.1 µM | Potency (3D7) 0.708 µM | Potency (7G8) 0.0355 µM | Potency (AA1029) 0.316 µM

Nc1ccc(S(=O)(=O)Nc2ccc(Cl)nn2)cc1
inactive: Potency (3D7) | Potency (7G8)

Reference: PubChem BioAssay (NCATS)
